Experimental findings from PubChem BioAssay (EPA / NIEHS) are described below.

Records with an inconclusive call do not appear. Calls of active or inactive are those of the source. How the source made its calls: active means hit-call score of the fitted dose curve at least 0.9, where 1 is the maximum; inconclusive means response in the unintended direction; inactive means score below 0.9.

Sequence of Nuclear receptor subfamily 1 group I member 3 (Homo sapiens) (Q14994 whole entry, looked up): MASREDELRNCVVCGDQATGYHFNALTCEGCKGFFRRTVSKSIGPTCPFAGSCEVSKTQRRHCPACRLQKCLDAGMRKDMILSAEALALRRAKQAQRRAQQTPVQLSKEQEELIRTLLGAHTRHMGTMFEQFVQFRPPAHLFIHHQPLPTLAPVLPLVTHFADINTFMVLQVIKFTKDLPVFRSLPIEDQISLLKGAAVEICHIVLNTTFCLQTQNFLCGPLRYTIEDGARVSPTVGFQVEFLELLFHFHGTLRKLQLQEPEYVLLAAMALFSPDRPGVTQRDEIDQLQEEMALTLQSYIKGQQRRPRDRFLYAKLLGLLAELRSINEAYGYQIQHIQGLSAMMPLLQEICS

The experiment addresses Nuclear receptor subfamily 1 group I member 3 (Homo sapiens) (UniProt Q14994). The experiment is described as follows: ATG_CAR_TRANS: Attagene TRANS-FACTORIAL HepG2 Assay for human Constitutive Androstane Receptor (CAR) (AID 2282969).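 Further: activators raise reporter mRNA above DMSO so AC50 marks induction.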 Particulars: HepG2 Attagene TRANS-FACTORIAL CAR reporter. On the procedure: ATG_TRANS is a cell-based, multiplexed-readout assay that uses HepG2, a human liver cell line, with measurements taken at 24 hours after chemical dosing in a 24-well plate.ATG_CAR_TRANS is one of 30 assay component(s) measured or calculated from the ATG_TRANS assay. It is designed to make measurements of mRNA induction, a form of inducible reporter, as detected with fluorescence intensity signals by Reverse transcription polymerase chain reaction (RT-PCR) and Capillary electrophoresis technology.Data from the assay component ATG_CAR_TRANS was analyzed into 1 assay endpoint. This assay endpoint, ATG_CAR_TRANS, was analyzed in the positive analysis fitting direction relative to DMSO as the negative control and baseline of activity. Using a type of inducible reporter, measures of mRNA for gain-of-signal activity can be used to understand the reporter gene at the transcription factor-level as they relate to the gene NR1I3. Furthermore, this assay endpoint can be referred to as a primary readout, because this assay has produced multiple assay endpoints where this one serves a reporter gene function. To generalize the intended target to other relatable targets, this assay endpoint is annotated to the nuclear receptor intended target family, where the subfamily is non-steroidal.
Human liver HepG2 cells are transiently transfected with multiple reporter transcription units (MRTUs) in 6-well plates using FuGene 6 reagent (Roche; 3 ml FuGene/1 mg DNA). The MRTU constructs are regulated by a cis-regulating element (promoter). […] A major difference between the CIS and TRANS system is that in CIS activities of endogenous TFs are measured, whereas the TRANS assay evaluates changes in activities of exogenous, chimeric NR-Gal4 proteins. […] At the end of 24 hour incubation, total RNA was isolated using TriZol reagent (Invitrogen). The isolated RNA is then reverse-transcribed using oligo(dT) primer and Mo-MLV reverse transcriptase (Invitrogen) with DNAse I (Ambion) treatment for 30 min. The one-tenth of the produced cDNA was amplified by PCR using Taq DNA polymerase (Invitrogen) and two reporter sequence-specific primers. The PCR products were fluorescently labeled by primer extension with 6-arboxyfluorescein (6-FAM) 5'-labeled reporter sequence-specific primer (2 min at 95 C, 20 s at 68 C and 10 min at 72 C) and these products were digested with 5U of HpaI (New England Biolabs) for 2h at 37 C. The fragments were purified using Qiaquick PCR columns (Qiagen), analyzed on an ABI 3130xL genetic analyzer (Applied Biosystems) with peak positions identified by using a set of X-rhodamine (ROX)-labeled MapMarker1000 molecular weight standards (BioVentures). The raw capillary electrophoresis data was processed using Attagraph software (Attagene).
For the molecule `CSC(=O)c1c(C(F)F)nc(C(F)(F)F)c(C(=O)SC)c1CC(C)C`, the call was inactive.

On to `Cc1ccc(N=CN(C)C=Nc2ccc(C)cc2C)c(C)c1`, for which the molecule was called inactive.

In the case of `COc1cc(OC)nc(NC(=O)NS(=O)(=O)c2ncccc2OCC(F)(F)F)n1`, the outcome was inactive.

In the case of `O=C(Nc1ccccc1-c1ccc(Cl)cc1)c1cccnc1Cl`, the molecule was called inactive.

`CCC(C)n1c(=O)[nH]c(C)c(Br)c1=O` (stereo not given): the molecule was classed as inactive.

Turning to `CC(C)N1C(=O)N(c2ccccc2)CSC1=NC(C)(C)C`, the molecule was called inactive.

As to `CCSC(=O)N1CCCCCC1`, the molecule was classed as inactive.

In the case of `CCCN(CC)CC1COC2(CCC(C(C)(C)C)CC2)O1` (stereo not given), the outcome was inactive.

In the case of `CC1(C)CON(Cc2ccccc2Cl)C1=O`, the result was inactive.

On to `O=C1C2CC=CCC2C(=O)N1SC(Cl)(Cl)Cl` (stereo not given), for which the call was inactive.

For `CC1(C)CCC(=Cc2ccc(Cl)cc2)C1(O)Cn1cncn1` (stereo not given), the outcome was inactive.

Take `CNC(=O)Oc1cccc2ccccc12`: the molecule was classed as inactive.

As to `CCCC(=NOCC)C1=C(O)CC(CC(C)SCC)CC1=O` (stereo not given), the molecule was classed as inactive.

With `CCN(CC)C(=O)C(C)Oc1cccc2ccccc12` (stereo not given), the call was inactive.

Regarding `COC(=O)NS(=O)(=O)c1ccc(N)cc1`, the result was inactive.

For `CC1(C)C(C=C(Cl)Cl)C1C(=O)OC(C#N)c1cccc(Oc2ccccc2)c1` (stereo not given), the call was inactive.

Take `CCCCC(C#N)(Cn1cncn1)c1ccc(Cl)cc1` (stereo not given): the outcome was inactive.

On to `CCCCC(O)(Cn1cncn1)c1ccc(Cl)cc1Cl` (stereo not given), for which the outcome was inactive.

Turning to `CC(C)(C)C(=O)C(Oc1ccc(Cl)cc1)n1cncn1` (stereo not given), the call was inactive.

For the molecule `CC(C)Nc1nc(Cl)nc(NC(C)C)n1`, the call was inactive.

In the case of `COP(=S)(OC)Oc1ccc([N+](=O)[O-])c(C)c1`, the call was inactive.

`CS(=O)(=O)c1cc(C(F)(F)F)ccc1C(=O)c1cnoc1C1CC1`: the molecule was called inactive.

With `CCOC(=O)C(C)OC(=O)c1cc(Oc2ccc(C(F)(F)F)cc2Cl)ccc1[N+](=O)[O-]` (stereo not given), the call was inactive.

Take `CC(C)=CC1C(C(=O)OCc2coc(Cc3ccccc3)c2)C1(C)C` (stereo not given): the molecule was classed as inactive.

On to `CC(C)C1(C)N=C(c2ncccc2C(=O)O)NC1=O` (stereo not given), for which the molecule was called inactive.

Regarding `CN/C(=N\[N+](=O)[O-])NCc1cnc(Cl)s1`, the molecule was called inactive.

With `CCNC(=O)NC(=O)C(C#N)=NOC`, the molecule was classed as inactive.

As for `CCN(CC)c1nc(C)cc(OP(=S)(OC)OC)n1`, the call was inactive.

Take `C=C(C)CN(CC)c1c([N+](=O)[O-])cc(C(F)(F)F)cc1[N+](=O)[O-]`: the molecule was called inactive.

For `CCOc1nc(F)cc2nc(S(=O)(=O)Nc3c(Cl)cccc3Cl)nn12`, the result was inactive.

In the case of `N#Cc1c(Cl)cccc1Cl`, the molecule was classed as inactive.

Consider `CCCCOCN(C(=O)CCl)c1c(CC)cccc1CC`, for which the call was inactive.

As for `Cc1c(COC(=O)[C@@H]2[C@H](/C=C(\Cl)C(F)(F)F)C2(C)C)cccc1-c1ccccc1`, the molecule was classed as inactive.

In the case of `COCc1cnc(C2=NC(C)(C(C)C)C(=O)N2)c(C(=O)O)c1` (stereo not given), the call was inactive.

Take `Cc1cc(C)nc(Nc2ccccc2)n1`: the outcome was inactive.

In the case of `O=C(O)c1c(Cl)ccc2cc(Cl)cnc12`, the molecule was classed as inactive.

Turning to `O=c1n(Cl)c(=O)n(Cl)c(=O)n1Cl`, the molecule was called inactive.

Regarding `COCC(=O)N(c1c(C)cccc1C)C(C)C(=O)OC` (stereo not given), the call was inactive.

As for `CO/N=C(/C1=NOCCO1)c1ccccc1Oc1ncnc(Oc2ccccc2Cl)c1F`, the outcome was inactive.

In the case of `CCOc1nc(C(Cl)(Cl)Cl)ns1`, the outcome was inactive.
